Laboratory results taken from PubChem BioAssay (Tox21).
Inconclusive results are not listed. A call without a number means that no potency is given here. Calls of active or inactive are those of the source. Unless noted, calls follow the shape of the dose curve; as a rule, active = well fitted curve in the direction sought with a large enough effect in the repeat runs; inconclusive = weak or mixed curves; inactive = no such curve, though single readings can be large; an effect the other way counts as inactive or inconclusive.

How the values were obtained:
[1] = qHTS assay to identify aromatase inhibitors - cell viability counter screen (AID 743084); details: MCF-7 aro ERE viability, CellTiter-Fluor, 24 h; series mostly up to 70.3 µM;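 also: cells stimulated with testosterone during compound exposure; nearly all actives have a fitted effect of over 55% in size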
[2] = biological target: Aryl hydrocarbon receptor (Homo sapiens) (UniProt P35869); assay: qHTS assay to identify small molecule that activate the aryl hydrocarbon receptor (AhR) signaling pathway (AID 743085); details: HepG2 AhR-luc (HG2L7.5c1), luciferase, 24 h; series mostly up to 70.3 µM; also: nearly all actives have a fitted effect of over 15% in size; also: potency is read from the fitted curve at half-maximal effect;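 as to activation: HG2L7.5c1 human HepG2 liver cells with stably integrated DRE-driven firefly reporter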
Chain of Aryl hydrocarbon receptor (Homo sapiens) (P35869 whole entry, looked up): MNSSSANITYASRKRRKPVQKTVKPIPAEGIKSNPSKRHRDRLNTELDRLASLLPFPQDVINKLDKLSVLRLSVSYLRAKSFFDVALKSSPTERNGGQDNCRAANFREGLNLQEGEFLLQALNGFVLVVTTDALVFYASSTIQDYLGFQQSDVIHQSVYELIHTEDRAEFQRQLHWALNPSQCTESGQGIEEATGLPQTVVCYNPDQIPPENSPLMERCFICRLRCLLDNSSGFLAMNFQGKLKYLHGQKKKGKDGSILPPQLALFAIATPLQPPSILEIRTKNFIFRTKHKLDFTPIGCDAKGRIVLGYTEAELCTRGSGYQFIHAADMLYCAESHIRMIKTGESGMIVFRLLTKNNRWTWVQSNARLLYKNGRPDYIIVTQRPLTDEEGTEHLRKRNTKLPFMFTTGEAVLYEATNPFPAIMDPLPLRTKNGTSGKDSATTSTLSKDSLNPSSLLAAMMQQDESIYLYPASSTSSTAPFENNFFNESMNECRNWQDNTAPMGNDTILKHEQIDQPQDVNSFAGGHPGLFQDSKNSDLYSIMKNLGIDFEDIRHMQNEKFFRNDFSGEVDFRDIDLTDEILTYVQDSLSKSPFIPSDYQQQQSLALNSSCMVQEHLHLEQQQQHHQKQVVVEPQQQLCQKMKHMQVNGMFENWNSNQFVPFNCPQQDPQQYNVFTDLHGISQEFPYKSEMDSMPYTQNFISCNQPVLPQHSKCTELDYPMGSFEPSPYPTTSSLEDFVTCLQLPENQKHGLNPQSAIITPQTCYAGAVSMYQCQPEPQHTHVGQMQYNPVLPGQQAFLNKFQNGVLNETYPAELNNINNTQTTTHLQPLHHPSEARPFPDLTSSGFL
How it was run: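 Luminescence (ONE-Glo) from a dioxin-responsive-element luciferase reporter in HG2L7.5c1 HepG2 cells after 24 hr compound exposure at 37C; viability measured by CellTiter-Fluor fluorescence beforehand.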

[3] = qHTS assay to identify small molecule that activate the aryl hydrocarbon receptor (AhR) signaling pathway - cell viability counter screen (AID 743086); details: HepG2-AhR-luc viability, CellTiter-Fluor, 24 h; series mostly up to 70.3 µM;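 also: HepG2 liver cells carrying the AhR DRE luciferase reporter; nearly all actives have a fitted effect of over 45% in size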
How it was run: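 HepG2-AhR-luc (HG2L7.5c1) cells, 4000/well, treated 24 h at 37 C with compound; viability measured as CellTiter-Fluor fluorescence after 30 min in the same wells as the luciferase read.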

[4] = biological target: Peroxisome proliferator-activated receptor gamma (Homo sapiens) (UniProt P37231); assay: qHTS assay to identify small molecule agonists of the peroxisome proliferator-activated receptor gamma (PPARg) signaling pathway (AID 743094; active = well fitted activation curve with a large enough effect in the signal ratio in the repeat runs, not every such curve was filed as active; the % refers to the signal ratio); details: HEK293H PPARg-UAS-bla, beta-lactamase FRET ratio, 17 h; series mostly up to 57 µM
Chain of Peroxisome proliferator-activated receptor gamma (Homo sapiens) (P37231 whole entry, looked up): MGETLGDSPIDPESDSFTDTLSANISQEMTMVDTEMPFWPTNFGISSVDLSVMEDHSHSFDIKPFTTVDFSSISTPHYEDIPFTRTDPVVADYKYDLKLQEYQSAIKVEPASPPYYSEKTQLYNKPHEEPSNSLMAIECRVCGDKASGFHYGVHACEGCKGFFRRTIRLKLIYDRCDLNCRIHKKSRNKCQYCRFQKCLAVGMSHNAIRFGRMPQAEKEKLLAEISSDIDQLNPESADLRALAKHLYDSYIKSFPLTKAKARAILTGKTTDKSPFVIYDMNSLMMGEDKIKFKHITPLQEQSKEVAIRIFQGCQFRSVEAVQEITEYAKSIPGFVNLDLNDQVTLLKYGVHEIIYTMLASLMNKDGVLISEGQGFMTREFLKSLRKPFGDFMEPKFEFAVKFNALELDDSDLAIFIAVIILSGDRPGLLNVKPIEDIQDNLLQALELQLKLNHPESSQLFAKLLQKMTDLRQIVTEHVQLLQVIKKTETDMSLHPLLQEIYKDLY
How it was run: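 Agonism was assessed in a beta-lactamase reporter system, HEK293H cells with a stably integrated UAS-bla construct under PPARg control; the 17 h treatment at 37C preceded a 1 h room-temperature FRET substrate read.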

[5] = biological target: Peroxisome proliferator-activated receptor gamma (Homo sapiens) (UniProt P37231); assay: qHTS assay to identify small molecule antagonists of the peroxisome proliferator-activated receptor gamma (PPARg) signaling pathway (AID 743191; calls by dose curve; also: nearly all actives have a fitted effect of over 30% in size); details: HEK293H PPARg-UAS-bla, beta-lactamase ratio, antagonist, 17 h; series mostly up to 62.6 µM
How it was run: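 GeneBLAzer PPARg UAS-bla HEK293H cells, 5 h post-plating, exposed to compounds 17 h at 37C. LiveBLAzer B/G FRET substrate added for 1 h at room temperature; beta-lactamase reporter read by fluorescence intensity.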

[6] = qHTS assay to identify small molecule antagonists of the peroxisome proliferator-activated receptor gamma (PPARg) signaling pathway - cell viability counter screen (AID 743194); details: PPARg-bla HEK293H viability, CellTiter-Glo luminescence, 17 h; Potency: co-treated with 50 nM rosiglitazone; series mostly up to 62.6 µM; also: nearly all actives have a fitted effect of over 55% in size
How it was run: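 Cytotoxicity counter screen in PPARg-bla HEK293H cells, same wells as reporter assay. Compounds plus 50 nM rosiglitazone (final) for 17 h at 37 C, then viability read by CellTiter-Glo luminescence.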

[7] = qHTS assay for small molecule agonists of the antioxidant response element (ARE) signaling pathway - cell viability counter screen (AID 743203; calls by dose curve; also: nearly all actives have a fitted effect of over 55% in size); details: ARE-bla HepG2 viability, CellTiter-Glo luminescence, 16 h; series mostly up to 73.3 µM
How it was run: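 ATP content via CellTiter-Glo luminescence served as the viability measure. Cells: ARE-bla HepG2, 2,000 per well. Exposure: 16 hrs, 37C/5% CO2.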

[8] = qHTS assay for small molecule activators of the heat shock response signaling pathway - cell viability counter screen (AID 743209); details: HSE-bla HeLa viability, CellTiter-Glo luminescence, 5 h; series mostly up to 62.6 µM; also: nearly all actives have a fitted effect of over 50% in size
How it was run: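 Compounds dissolved in DMSO were added to overnight-plated HSE-bla HeLa cells and left 5 h at 37 C. Cell viability was quantified by luminescence using CellTiter-Glo.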

[9] = qHTS assay for small molecule activators of the heat shock response signaling pathway (AID 743210; active = well fitted activation curve with a large enough effect in the signal ratio in the repeat runs, with a control signal flat, not every such curve was filed as active; the % refers to the signal ratio;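 also: HeLa cells with beta-lactamase reporter driven by heat shock elements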); details: HeLa HSE-bla reporter, beta-lactamase ratio, 5 h; series mostly up to 62.6 µM
How it was run: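 Following overnight attachment, HSE-bla HeLa cells received test compounds for 5 h at 37 C; beta-lactamase activity was then detected via FRET substrate fluorescence.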

[10] = qHTS assay for small molecule agonists of the antioxidant response element (ARE) signaling pathway (AID 743202; active = well fitted activation curve with a large enough effect in the signal ratio in the repeat runs, not every such curve was filed as active; the % refers to the signal ratio; also: potency is read from the fitted curve at half-maximal effect); details: HepG2 ARE-bla reporter, beta-lactamase FRET, 16 h; series mostly up to 73.3 µM
How it was run: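 HepG2 ARE-bla cells; 16 h treatment at 37 C; FRET-based beta-lactamase fluorescence read after 2 h substrate incubation at room temperature.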

SMILES	Potency [1]	Potency [2]	outcome [3]	outcome [4]	Potency [5]	Potency [6]	Potency [7]	Potency [8]	outcome [9]	Potency [10]
CCOC(=O)N(C)C(=O)CSP(=S)(OCC)OCC	inactive	15.4 µM (active)	inactive	inactive	inactive	inactive	inactive	inactive	inactive	–
CN(N=O)C(N)=O	inactive	inactive	inactive	inactive	inactive	inactive	inactive	–	–	inactive
O=[N+]([O-])c1cccc(O)c1	inactive	inactive	inactive	inactive	inactive	inactive	inactive	inactive	inactive	–
c1cc2c(c(N3CCNCC3)c1)OCCO2	inactive	inactive	inactive	inactive	inactive	inactive	inactive	inactive	inactive	inactive
Clc1cccc(N2CCNCC2)c1	inactive	inactive	inactive	inactive	inactive	inactive	inactive	inactive	inactive	inactive
c1coc(-c2nc3ccccc3[nH]2)c1	inactive	30.6 µM (active)	inactive	inactive	inactive	inactive	inactive	inactive	inactive	inactive
CC(C)CC#N	inactive	inactive	inactive	inactive	inactive	inactive	inactive	inactive	inactive	inactive
N#CCNCC#N	inactive	inactive	inactive	inactive	inactive	inactive	inactive	inactive	inactive	inactive
CCCSP(=S)(OCC)Oc1ccc(Cl)cc1Cl (stereo not drawn)	inactive	54.5 µM (active)	inactive	inactive	inactive	inactive	inactive	inactive	inactive	–
COC(=O)C(c1ccccc1)C1CCCCN1 (stereo not drawn)	inactive	inactive	inactive	inactive	inactive	inactive	inactive	inactive	inactive	–
ClC(Cl)Br	inactive	inactive	inactive	inactive	inactive	inactive	inactive	inactive	inactive	inactive
[O]=[Cd]	inactive	inactive	inactive	inactive	inactive	inactive	inactive	inactive	inactive	inactive
CC(COc1ccc(Oc2ccccc2)cc1)Oc1ccccn1 (stereo not drawn)	inactive	inactive	inactive	inactive	inactive	inactive	inactive	inactive	–	48.5 µM (active)
CCOP(=O)(N=C1SCCS1)OCC	inactive	inactive	inactive	inactive	inactive	inactive	inactive	inactive	inactive	inactive
O=C1OC(=O)C2C1C1(Cl)C(Cl)=C(Cl)C2(Cl)C1(Cl)Cl (stereo not drawn)	inactive	inactive	inactive	inactive	inactive	inactive	inactive	inactive	inactive	inactive
C[N+](=O)[O-]	inactive	inactive	inactive	inactive	inactive	inactive	inactive	inactive	inactive	–
COc1cc2c(cc1OC)[C@@]13CCN4CC5=CCO[C@H]6CC(=O)N2[C@H]1[C@H]6[C@H]5C[C@H]43	inactive	inactive	inactive	inactive	inactive	inactive	inactive	–	inactive	–
COC(=O)c1c(C(F)F)nc(C(F)(F)F)c(C2=NCCS2)c1CC(C)C	inactive	inactive	inactive	inactive	inactive	inactive	inactive	–	inactive	inactive
Cc1ncc(CNC(=O)N(CCCl)N=O)c(N)n1	inactive	inactive	inactive	inactive	inactive	inactive	inactive	inactive	inactive	inactive
Cc1cc(C)nc(Nc2ccccc2)n1	inactive	48.6 µM (active)	inactive	inactive	inactive	inactive	inactive	inactive	–	inactive
O=C(O)c1cccc(Cl)c1	inactive	inactive	inactive	inactive	inactive	inactive	inactive	inactive	inactive	–
CC(N)=S	inactive	inactive	inactive	inactive	inactive	inactive	inactive	inactive	–	inactive
Nc1n[nH]c(N)n1	inactive	inactive	inactive	inactive	inactive	inactive	inactive	inactive	inactive	inactive
O=C1OC(c2ccc(O)c(S(=O)(=O)O)c2)(c2ccc(O)c(S(=O)(=O)O)c2)c2c(Br)c(Br)c(Br)c(Br)c21	inactive	inactive	inactive	inactive	inactive	inactive	inactive	inactive	inactive	–
CCCCc1c(C)nc(NCC)[nH]c1=O	inactive	inactive	inactive	inactive	inactive	inactive	inactive	inactive	inactive	inactive
O=[N+]([O-])c1cccc2c([N+](=O)[O-])cccc12	inactive	inactive	inactive	inactive	inactive	inactive	inactive	–	inactive	3.88 µM (active)
CC(Cl)(Cl)[N+](=O)[O-]	inactive	inactive	inactive	inactive	inactive	inactive	inactive	inactive	inactive	inactive

SMILES	Potency [1]	Potency [2]	outcome [3]	outcome [4]	Potency [5]	Potency [6]	Potency [7]	Potency [8]	outcome [9]	Potency [10]
CC(=O)Nc1cc([As](=O)(O)O)ccc1O	inactive	inactive	inactive	inactive	inactive	inactive	inactive	–	–	inactive
COc1ccc2c(c1OC)CN1CCc3cc4c(cc3C1C2)OCO4 (stereo not drawn)	inactive	0.403 µM (active)	inactive	inactive	inactive	inactive	inactive	inactive	inactive	–
C[C@@H]1CN(C2CCC(C#N)(c3ccc(F)cc3)CC2)CC[C@]1(C(=O)O)c1ccccc1 (stereo partly drawn)	inactive	inactive	inactive	inactive	inactive	inactive	inactive	inactive	inactive	inactive
CCN(CC)C(C)C(=O)c1ccccc1 (stereo not drawn)	inactive	inactive	inactive	inactive	inactive	inactive	inactive	inactive	inactive	inactive
CCC/C(=N\OCC)C1=C(O)CC(CC(C)SCC)CC1=O (stereo not drawn)	inactive	inactive	inactive	inactive	inactive	inactive	inactive	inactive	–	–
CCCCc1ccc(O)cc1	inactive	inactive	inactive	inactive	inactive	inactive	inactive	inactive	inactive	–
CCCCCCI	inactive	inactive	inactive	inactive	inactive	inactive	–	inactive	inactive	inactive
CCOP(=O)(OCC)OP(=O)(OCC)OCC	inactive	inactive	inactive	inactive	inactive	inactive	inactive	inactive	inactive	inactive
CSc1ccc(C(=O)C(C)(C)N2CCOCC2)cc1	inactive	inactive	inactive	inactive	inactive	inactive	–	inactive	inactive	inactive
O=CNC(N1CCN(C(NC=O)C(Cl)(Cl)Cl)CC1)C(Cl)(Cl)Cl (stereo not drawn)	inactive	inactive	inactive	inactive	inactive	inactive	inactive	inactive	–	inactive
COC(=O)c1ccccc1S(=O)(=O)NC(=O)N(C)c1nc(C)nc(OC)n1	inactive	inactive	inactive	inactive	inactive	–	inactive	inactive	inactive	inactive
COP(=S)(OC)Oc1c(Cl)cc(C)cc1Cl	inactive	48.6 µM (active)	inactive	inactive	inactive	–	–	–	inactive	inactive
OCCBr	inactive	inactive	inactive	inactive	inactive	–	–	inactive	inactive	27.4 µM (active)
COC(=O)c1ccccc1S(=O)(=O)NC(=O)Nc1nc(C)cc(C)n1	inactive	inactive	inactive	inactive	inactive	–	inactive	inactive	–	inactive
COc1cc(OC)nc(Oc2cccc(Oc3nc(OC)cc(OC)n3)c2C(=O)O)n1	inactive	inactive	inactive	inactive	inactive	–	–	inactive	inactive	inactive
CCN(Cc1ccc(Cl)nc1)/C(=C/[N+](=O)[O-])NC	inactive	inactive	inactive	inactive	–	inactive	inactive	inactive	inactive	inactive
CN1CCN(C(=O)O[C@H]2c3nccnc3C(=O)N2c2ccc(Cl)cn2)CC1	inactive	inactive	inactive	inactive	inactive	–	inactive	inactive	inactive	inactive
CS(=O)(=O)c1cc(C(F)(F)F)ccc1C(=O)c1cnoc1C1CC1	inactive	inactive	inactive	inactive	–	inactive	inactive	inactive	inactive	inactive
COc1ccc(C(=O)N2CCCC2=O)cc1	inactive	inactive	inactive	inactive	–	inactive	inactive	inactive	inactive	inactive
CCOP(=S)(OCC)Oc1nc(Cl)n(C(C)C)n1	inactive	10.9 µM (active)	inactive	inactive	inactive	–	inactive	inactive	inactive	inactive
CNCC(=O)c1ccc(O)c(O)c1	inactive	inactive	inactive	inactive	inactive	inactive	–	inactive	–	–
CNC(=O)Oc1c(C(C)(C)C)cc(C)cc1C(C)(C)C	inactive	inactive	inactive	inactive	inactive	–	inactive	–	–	inactive
C=C(C)CN(CC)c1c([N+](=O)[O-])cc(C(F)(F)F)cc1[N+](=O)[O-]	inactive	inactive	inactive	inactive	inactive	–	inactive	inactive	inactive	inactive
CCC(=O)c1ccccc1	inactive	inactive	inactive	inactive	–	inactive	inactive	inactive	inactive	inactive
CCC(C)(C)c1cc(-n2nc3ccccc3n2)c(O)c(C(C)(C)CC)c1	inactive	inactive	inactive	inactive	–	inactive	inactive	inactive	inactive	inactive
CC1(C)CON(Cc2ccccc2Cl)C1=O	inactive	inactive	inactive	inactive	inactive	–	inactive	inactive	inactive	–
N#Cc1ccncc1	inactive	inactive	inactive	inactive	inactive	–	inactive	inactive	inactive	inactive
